IMPase cell inh: cell-permeable inhibitors of inositol monophosphatase (IMPase); AID 901; inhibition (IP1 accumulation), % at 46.1 µM; 120,000 tested, under 10 active; CHO-M1 cells, IP1 accumulation, HTRF TR-FRET ratio; active = well fitted curve in the direction sought with a large enough effect in the signal ratio, not every such curve was filed as active; inconclusive = small, poorly fitted or top-dose-only effect, or a change in a side signal; inactive = no such curve, though single readings can be large or run the other way; the % refers to the signal ratio;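 note: cells stimulated with carbachol in lithium chloride buffer; higher means more IMPase inhibition seen as more IP1 and lower FRET ratio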
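Cellular IMPase inhibition is scored as a rise in cytosolic IP1, detected by competitive TR-FRET between d2-labelled IP1 and a europium anti-IP1 antibody. M1-expressing CHO cells were stimulated with carbachol for 30 min at 37C, with lithium (50 mM LiCl) present in the buffer.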
PNC assembly inh: blocks assembly of the perinucleolar compartment | PC3M PTB-GFP, PNC prevalence imaging, 16 h; hits give low values | activity change (PNC), negative = inhibition, % at 10 µM | 140,000 tested, 3.1% active | AID 2417;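 active = readout at or below -70, meaning at least 70% loss of cells showing the perinucleolar compartment, a nuclear body marking cancer cells; inconclusive = readout between -30 and a set limit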
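PC3M cells stably expressing PTB-GFP, 750–1000 cells/well, treated 16 h at 37 °C with compound (23 nl of library stock), in duplicate. After paraformaldehyde fixation and Hoechst stain, imaged at 20x; PNC prevalence scored by image analysis.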
ALOX12 inhib: blocks human 12-lipoxygenase activity; P18054; purified 12-hLO, xylenol orange hydroperoxide absorbance; Potency, µM (highest dose often 57.1 µM), usual class: inhibitors; 150,000 tested, 0.12% active; AID 1452; note: nearly all actives have a fitted effect of over 55% in size
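Lipoxygenase turnover measured by absorbance at 573 and 405 nm after Fe-XO development. Human 12hLO 150 nM, arachidonate 40 uM, pH 7.0 Hepes buffer with detergent; 15 min compound preincubation, 30 min reaction.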
ALOX15B inhib: 15-hLO-2 (ALOX15B) enzyme inhibition | purified 15hLO-2, xylenol orange hydroperoxide absorbance | AID 881 | Potency, µM (titrated, usually from 57.1 µM), usual class: inhibitors | 110,000 tested, 0.56% active; note: nearly all actives have a fitted effect of over 60% in size
Target sequence (O15296 whole entry, looked up): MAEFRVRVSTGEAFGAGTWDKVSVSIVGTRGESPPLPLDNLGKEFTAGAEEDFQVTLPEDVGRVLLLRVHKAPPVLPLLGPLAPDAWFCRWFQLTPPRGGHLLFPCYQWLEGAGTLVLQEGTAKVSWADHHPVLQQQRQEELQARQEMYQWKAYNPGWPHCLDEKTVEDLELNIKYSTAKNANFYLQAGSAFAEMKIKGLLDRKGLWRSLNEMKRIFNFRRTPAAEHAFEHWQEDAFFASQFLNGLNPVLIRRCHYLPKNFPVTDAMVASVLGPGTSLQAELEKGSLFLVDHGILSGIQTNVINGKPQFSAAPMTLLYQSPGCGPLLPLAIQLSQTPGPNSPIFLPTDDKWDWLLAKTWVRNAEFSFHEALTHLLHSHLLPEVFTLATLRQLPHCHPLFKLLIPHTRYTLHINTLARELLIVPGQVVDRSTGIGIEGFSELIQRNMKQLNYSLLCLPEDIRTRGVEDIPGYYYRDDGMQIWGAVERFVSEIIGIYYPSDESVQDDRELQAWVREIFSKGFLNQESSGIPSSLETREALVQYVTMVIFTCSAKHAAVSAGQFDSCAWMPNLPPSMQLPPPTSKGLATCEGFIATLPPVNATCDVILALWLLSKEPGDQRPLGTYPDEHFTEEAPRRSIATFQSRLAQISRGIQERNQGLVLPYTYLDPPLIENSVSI
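Screening format was qHTS against 50 nM purified 15hLO-2 in Hepes pH 7.5 with detergent. Activity follows hydroperoxide formation from 45 uM arachidonic acid, measured as 573:405 nm absorbance ratio of the ferric-xylenol orange complex.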
Each line names hits and unclear results; the compound was inactive in the other large screens. Shown are actives, neighbours in structure and some others; about 3% of the full set was active somewhere. Unless noted, calls come from the whole dose curve; as a rule, active = well fitted curve in the direction sought with a large enough effect; inconclusive = small, poorly fitted or top-dose-only effect, or another doubt; inactive = no such curve, though single readings can be large; an effect the other way counts as inactive or inconclusive.

CCn1c(C)nc2cc(C(=O)N=Nc3c(O)[nH]c4ccccc34)ccc21	PNC assembly inh -92.6 (no result: IMPase cell inh, ALOX15B inhib)
CCOC(=O)C1=C(C)NC(C)=C(C(=O)OCC)C1c1cc2ccc(C)cc2[nH]c1=O	PNC assembly inh -111.5, ALOX12 inhib inconclusive
NC(=O)C1CCN(C(=O)c2ccco2)CC1	PNC assembly inh -80.5 (no result: ALOX15B inhib)
Cc1cn2c(nc1=O)OC1C(O)C(COC(=O)c3ccccc3)OC12 (configuration not stated)	none
COc1ccc2nc(SCC(=O)Nc3ccccc3)[nH]c2c1	PNC assembly inh -107.2 (no result: IMPase cell inh, ALOX15B inhib)
CCN(CC)CCCC(C)NC(=O)c1ccc(-n2c(=O)c(=O)[nH]c3ccccc32)cc1 (configuration not stated)	none (no result: IMPase cell inh, PNC assembly inh, ALOX15B inhib)
CCCCN1CCc2c([nH]c3ccc(C)cc23)C1=O	PNC assembly inh -100
Cc1ccc(S(=O)(=O)NC2(C(F)(F)F)NC(=O)N(C)C2=O)cc1 (configuration not stated)	PNC assembly inh -86.9
N#Cc1cn(Cc2cccc(Cl)c2)c2ccccc12	IMPase cell inh inconclusive, PNC assembly inh -102.9
CC1CCN(CCCCOc2ccccc2[N+](=O)[O-])CC1	none
COc1cc2c(cc1OC)C(c1ccc(N(C)C)cc1)CC(=O)N2 (configuration not stated)	none
CCCc1nc2ccccc2c2nc(N)nn12	none
Cc1nc2ncnn2c(C)c1CCC(=O)Nc1ccc(S(=O)(=O)N2CCCCCC2)cc1	PNC assembly inh -94
COCC(C)NC(=O)c1cc(-c2ccc(OC)c(OC)c2)on1 (configuration not stated)	PNC assembly inh -83.1
O=S(=O)(Cc1ccc(Cl)cc1)CC(O)COCc1ccccc1 (configuration not stated)	none
CC12CN(S(=O)(=O)c3ccccc3)CC(C)(CN(S(=O)(=O)c3ccccc3)C1)C2	PNC assembly inh -113
CCn1cc(C(=O)NCc2ccco2)c2cc(OC)c(OC)cc2c1=O	PNC assembly inh inconclusive (no result: ALOX15B inhib)
COc1ccc(C(C)(C)C)cc1NC(=S)NCCN1CCOCC1	none (no result: ALOX15B inhib)
O=C(O)c1ccc(S(=O)(=O)c2ccc3c(c2)C(=O)N(CC2CCCO2)C3=O)cc1 (configuration not stated)	PNC assembly inh -100.0
COc1ccc(-c2cc(C(=O)Nc3cc(C)nn3-c3ccccc3)no2)cc1	none
Cc1cccc2sc(NC(=O)C3CCCO3)nc12 (configuration not stated)	PNC assembly inh -100.0 (no result: ALOX15B inhib)
O=C(COc1ncnc2sccc12)Nc1ccc2c(c1)OCCO2	PNC assembly inh -112.5
CCOC(=O)C1CSC(Cc2ccc(OCc3ccc([N+](=O)[O-])cc3)cc2)N1 (configuration not stated)	none (no result: IMPase cell inh, PNC assembly inh)
CCOc1ccccc1OCC(=O)Nc1ccc(S(=O)(=O)N(C)C)cc1	PNC assembly inh -85.6
Cc1cccc(NC(=O)CSC2=Nc3ccccc3C3=NC(CCC(=O)NCc4ccc(F)cc4)C(=O)N23)c1 (configuration not stated)	none (no result: PNC assembly inh, ALOX12 inhib, ALOX15B inhib)
Nc1cc(Br)c(N)c(Br)c1	PNC assembly inh -93.3
CCOC(=O)N1CCN(C(=O)c2ccccc2Oc2ccccc2)CC1	PNC assembly inh inconclusive
Cc1cccc2sc(NC(=O)C3CCCN(S(=O)(=O)c4cccc5nonc45)C3)nc12 (configuration not stated)	PNC assembly inh -100.0 (no result: ALOX15B inhib)
CC(OC(=O)c1cc2sccc2n1C)C(=O)NCc1cccs1 (configuration not stated)	PNC assembly inh -80.6
CC(=O)N1c2c(cc(Br)cc2S(=O)(=O)N2CCN(C(=O)c3ccco3)CC2)CC1C (configuration not stated)	PNC assembly inh -100.0 (no result: ALOX15B inhib)
COC(=O)c1c(NC(=O)c2ccoc2C)sc2c1CCC2	IMPase cell inh inconclusive, PNC assembly inh -109.2
OCCN1CCOCCN(CCO)CCOCC1	none
O=C(Nc1ccccc1)Nc1nnc(SCc2ccc(Cl)cc2)s1	none (no result: IMPase cell inh, ALOX15B inhib)
CC(C)Cn1c2c(c(O)c(C(=O)Nc3ccc(F)cc3)c1=O)CCCC2	none
O=C(COc1ccc(Cl)cc1)NCc1nnc2c3ccccc3c(-c3ccccc3)nn12	PNC assembly inh -108.5 (no result: ALOX15B inhib)
FC(F)(F)c1cc(CO[C@@H]2CCCN[C@H]2c2ccccc2)cc(C(F)(F)F)c1	none (no result: PNC assembly inh)
CN(C)c1ccc(NC(=O)CSc2nc3ccccc3c(=O)n2C2CCCCC2)cc1	none
Cc1ccc2[nH]c3c(c2c1)CCC3=O	none
COC(=O)C1=C(C(=O)OC)[C@@H]2Nc3ccccc3[C@@]23C[C@@H](C(=O)OC)N(S(=O)(=O)c2ccc4c(c2)OCCN4C)C3=N1	none (no result: IMPase cell inh, PNC assembly inh, ALOX15B inhib)
CC(C)c1cc(Nc2cccc(O)c2)cc(C(C)C)c1O	ALOX12 inhib inconclusive, ALOX15B inhib 12.6µM
COC(=O)c1cccc(NC(=O)CSc2nnc(COc3ccccc3)n2C)c1	PNC assembly inh -126
Cc1ccc(-c2nnc(Nc3ccccc3)c3ccccc23)cc1S(=O)(=O)NCc1nc2ccccc2[nH]1	none (no result: PNC assembly inh, ALOX12 inhib, ALOX15B inhib)
O=C(N/N=C/c1c(Cl)cccc1Cl)c1ccccc1F	PNC assembly inh -84.1 (no result: IMPase cell inh, ALOX15B inhib)
COc1ccc(/C=N/Nc2ccccc2)cc1Cn1nc(C)c([N+](=O)[O-])c1C	PNC assembly inh -97.9
S=C1NCCc2ccc(Cl)cc2C1c1ccccc1Cl (configuration not stated)	PNC assembly inh -100.0, ALOX12 inhib inconclusive (no result: ALOX15B inhib)
CC(=O)c1cccc(NC(=O)N2CCC(c3nnc(SCC(N)=O)n3C)CC2)c1	none
COc1ccccc1OCCCn1cc(C#N)c2ccccc21	PNC assembly inh -82.2
O=C(O)c1ccccc1Nc1ccccc1	none (no result: PNC assembly inh)
O=C(NC1(O)C(=O)c2ccccc2C1=O)c1ccccc1	ALOX15B inhib 25µM
c1cn(-c2ccnc(-c3ccc4c(c3)OCO4)n2)cn1	none (no result: IMPase cell inh, PNC assembly inh, ALOX12 inhib)
O=C(c1ccco1)N1CCN(C(=O)N2c3ccccc3Sc3ccccc32)CC1	PNC assembly inh -89.2
CC(C)Cn1c2c(c(O)c(C(=O)Nc3ncccc3O)c1=O)CCCC2	PNC assembly inh -90.9
c1ccc(CCc2nc(-c3ccccc3)no2)cc1	none
COc1ccc(N2CCN(C(=O)c3ccc(S(=O)(=O)N4CCOCC4)cc3)CC2)cc1	none
COc1ccc2nc(SCC(=O)Nc3c(C)cccc3C)[nH]c2c1	none
CCOC(=O)C1=C(N)OC2=C(C(=O)CCC2)C1c1ccc(C)s1 (configuration not stated)	PNC assembly inh -107
O=C1NC(NS(=O)(=O)c2ccccc2)(C(F)(F)F)C(=O)N1c1ccc(F)cc1 (configuration not stated)	PNC assembly inh inconclusive (no result: ALOX15B inhib)
C=Cc1c(C)/c2[n-]/c1=C\c1[n-]c(c(CC)c1C)/C=c1\[n-]c3c(c1C)C(=O)C(C(=O)[O-])C=3c1[n-]c(c(C)c1CCC(=O)[O-])\C=2.[Cu].[Na+].[Na+] (configuration not stated)	ALOX12 inhib inconclusive, ALOX15B inhib 7.9µM (no result: IMPase cell inh, PNC assembly inh)
CCOC(=O)C1=C(N)OC2=C(C(=O)CCC2)C1c1cccnc1 (configuration not stated)	PNC assembly inh -120
O=c1cc(-c2ccc(O)cc2)oc2c([C@H]3O[C@@H](CO)[C@@H](O)[C@@H](O)[C@@H]3O)c(O)cc(O)c12	none (no result: PNC assembly inh)
O=C(Nc1cccc(F)c1)c1ccccc1-c1ccccc1	PNC assembly inh -103.2 (no result: ALOX15B inhib)
COc1cc2cc(CN(Cc3cccs3)C(=S)Nc3cccc(C)c3)c(=O)[nH]c2cc1OC	PNC assembly inh -113.0 (no result: IMPase cell inh, ALOX15B inhib)
